Consider 20 compounds from PubChem BioAssay.

The nature of assay [1]: antimalarial activity against Dd2 strain (AID 2302;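 active = growth inhibition above 50% at the single 2 µM test dose, taken to imply half-maximal potency below 2 µM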;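 also: 0% = DMSO untreated growth and 100% = chloroquine plus artemisinin killed control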). The following applies: P. falciparum Dd2 in RBCs, LDH growth readout, 72 h; at 2 µM; active compounds read high.
Assay [2] in a line: human hepatoma cell viability loss – ATP luminescence, cytotoxicity control for P. falciparum antimalarial project, primary screen (AID 2303;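 active = inhibition above 50%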;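 also: 0% = DMSO wells and 100% = digitonin-killed cells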). As to conditions: HepG2 viability, 24-48 h, at 10 µM, active compounds read high.
The target in assay [3] is L-lactate dehydrogenase (Plasmodium falciparum (isolate CDC / Honduras)) (UniProt Q27743). In words: PfLDH activity inhibition – cell lysate, 3D7 strain, counter-screen for P. falciparum growth inhibition project (AID 2304).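 Also: 0% = vehicle and 100% = reference inhibitor.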 As to conditions: P. falciparum 3D7 crude extract, LDH APAD/NBT absorbance; at 2 µM; active compounds read high. (Counterscreens check selectivity or assay interference.)

A short description of assay [4]: inhibition of 3D7 malaria parasite growth – strain 3D7 (AID 2306).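 Also: 0% = DMSO wells and 100% = chloroquine plus artemisinin control wells.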 The following applies: P. falciparum 3D7 erythrocytic growth, LDH absorbance, 72 h; at 2 µM; active compounds read high.
Assay [5] concerns the target Calcium-dependent protein kinase 1 (Plasmodium falciparum (isolate 3D7)) (UniProt P62344). The assay is described as follows: PfCDPK1 kinase inhibitors, biochemical, TCAMS library (AID 1159585; cut-off not given, nearly all actives have IC50 up to about 0.98 µM;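 also: inhibitors leave more ATP so luminescence rises with inhibition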). As to conditions: recombinant PfCDPK1, Kinase-Glo ATP depletion luminescence. (In general: Kinase-Glo reads ATP consumption through a luciferase reaction.)
Assay [6] deals with Plasmodium falciparum protein kinase 6 (PK6, PF3D7_1337100) (UniProt Q8IDW1). In words: PfPK6 kinase inhibitors, biochemical, TCAMS library (AID 1159586). As to conditions: recombinant PfPK6, Kinase-Glo ATP depletion luminescence.
Assay [7] concerns the target Protein kinase 7 (PK7), Plasmodium falciparum 3D7 (PF3D7_0213400) (UniProt Q7YTF7). In words: inhibition of Plasmodium PK7 catalytic activity – biochemical, TCAMS antimalarial set, Kinase-Glo luminescence (AID 1159587). As to conditions: recombinant PfPK7, Kinase-Glo ATP depletion luminescence.
The target of assay [8] is Calcium-dependent protein kinase 4 (Plasmodium falciparum (isolate 3D7)) (UniProt Q8IBS5). The assay is described as follows: PfCDPK4 kinase inhibitors, biochemical, TCAMS library (AID 1159588; cut-off not given, nearly all actives have IC50 up to about 0.91 µM). The following applies: recombinant PfCDPK4, Kinase-Glo ATP depletion luminescence.

In general, inhibition refers to the relative decrease from the control value, in per cent.

Unmarked numbers belong to inactive results. For some of these results: Entries with a potency or affinity are not part of this list. Calls of active or inactive are those of the source. Unless noted, no rule for the calls is given here.

Sequence of Calcium-dependent protein kinase 1 (Plasmodium falciparum (isolate 3D7)) (P62344 whole entry, looked up): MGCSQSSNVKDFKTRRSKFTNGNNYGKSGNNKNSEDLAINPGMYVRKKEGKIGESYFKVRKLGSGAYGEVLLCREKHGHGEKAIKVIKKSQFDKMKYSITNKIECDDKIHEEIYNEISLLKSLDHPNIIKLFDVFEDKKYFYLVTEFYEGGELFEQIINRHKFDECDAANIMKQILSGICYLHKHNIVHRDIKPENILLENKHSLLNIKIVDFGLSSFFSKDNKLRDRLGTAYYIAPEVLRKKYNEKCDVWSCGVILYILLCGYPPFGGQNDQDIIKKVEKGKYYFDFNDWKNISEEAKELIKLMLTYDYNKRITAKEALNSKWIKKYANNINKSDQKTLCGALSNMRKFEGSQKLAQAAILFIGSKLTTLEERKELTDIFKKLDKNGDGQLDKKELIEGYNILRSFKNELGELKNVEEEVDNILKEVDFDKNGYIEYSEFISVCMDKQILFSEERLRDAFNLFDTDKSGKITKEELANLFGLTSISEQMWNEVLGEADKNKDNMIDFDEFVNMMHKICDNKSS
Sequence of L-lactate dehydrogenase (Plasmodium falciparum (isolate CDC / Honduras)) (Q27743 whole entry, looked up): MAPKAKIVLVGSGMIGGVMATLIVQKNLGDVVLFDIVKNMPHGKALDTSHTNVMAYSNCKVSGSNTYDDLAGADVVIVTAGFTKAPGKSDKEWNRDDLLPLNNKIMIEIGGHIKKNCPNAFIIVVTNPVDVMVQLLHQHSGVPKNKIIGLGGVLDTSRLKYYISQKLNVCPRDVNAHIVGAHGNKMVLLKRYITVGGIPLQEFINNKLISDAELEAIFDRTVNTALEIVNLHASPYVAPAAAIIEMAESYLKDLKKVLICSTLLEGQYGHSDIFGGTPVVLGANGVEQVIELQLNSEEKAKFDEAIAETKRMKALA
Sequence of Plasmodium falciparum protein kinase 6 (PK6, PF3D7_1337100) (Q8IDW1 1-305): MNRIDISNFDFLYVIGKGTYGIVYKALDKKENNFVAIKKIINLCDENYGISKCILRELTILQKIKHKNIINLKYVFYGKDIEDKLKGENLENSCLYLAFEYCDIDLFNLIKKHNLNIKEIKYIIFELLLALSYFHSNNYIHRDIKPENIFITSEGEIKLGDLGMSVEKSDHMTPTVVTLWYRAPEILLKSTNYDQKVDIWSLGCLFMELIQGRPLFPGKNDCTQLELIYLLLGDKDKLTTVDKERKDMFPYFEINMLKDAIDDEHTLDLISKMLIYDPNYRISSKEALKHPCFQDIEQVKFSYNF
Sequence of Protein kinase 7 (PK7), Plasmodium falciparum 3D7 (PF3D7_0213400) (Q7YTF7 1-343): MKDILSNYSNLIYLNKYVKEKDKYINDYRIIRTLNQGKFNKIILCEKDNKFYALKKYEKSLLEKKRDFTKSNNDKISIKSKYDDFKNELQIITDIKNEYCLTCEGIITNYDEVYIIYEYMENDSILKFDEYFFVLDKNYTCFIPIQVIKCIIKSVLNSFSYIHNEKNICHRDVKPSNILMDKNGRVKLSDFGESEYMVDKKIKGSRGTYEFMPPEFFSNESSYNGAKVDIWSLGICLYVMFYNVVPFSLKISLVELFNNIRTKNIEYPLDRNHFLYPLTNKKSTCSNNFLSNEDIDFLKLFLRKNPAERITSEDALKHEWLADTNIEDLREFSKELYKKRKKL
Sequence of Calcium-dependent protein kinase 4 (Plasmodium falciparum (isolate 3D7)) (Q8IBS5 whole entry, looked up): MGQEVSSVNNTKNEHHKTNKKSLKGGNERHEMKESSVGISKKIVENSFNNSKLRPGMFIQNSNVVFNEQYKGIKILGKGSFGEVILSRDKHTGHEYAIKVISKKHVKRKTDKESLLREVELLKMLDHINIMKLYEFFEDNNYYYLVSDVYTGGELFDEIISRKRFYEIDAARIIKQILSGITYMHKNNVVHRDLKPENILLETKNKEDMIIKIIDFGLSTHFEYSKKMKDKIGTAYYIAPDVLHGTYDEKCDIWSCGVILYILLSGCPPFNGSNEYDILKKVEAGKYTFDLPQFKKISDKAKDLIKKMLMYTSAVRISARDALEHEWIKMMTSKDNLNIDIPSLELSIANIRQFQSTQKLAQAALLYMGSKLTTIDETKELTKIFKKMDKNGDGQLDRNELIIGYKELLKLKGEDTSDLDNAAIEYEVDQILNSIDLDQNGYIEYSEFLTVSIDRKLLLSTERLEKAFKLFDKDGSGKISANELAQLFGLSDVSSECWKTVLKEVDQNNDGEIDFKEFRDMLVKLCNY

On to `CCOc1cc(C(=O)N[C@@H](Cc2ccccc2)[C@H](O)CNC(C)(C)c2cccc(OC)c2)cc(N2CCCS2(=O)=O)c1`, for which the growth inhibition in assay [1] and in assay [4] was 99% (active) throughout. Further, the inhibition in assay [2] is -5%; in assay [3] it was -3%. Besides, the result in assay [5], in assay [6], in assay [7] and in assay [8] was inactive.

Turning to `O=C(Nc1ccc2c(c1)CN(Cc1ccc(N3CCCC3)o1)CCC2)c1ccoc1`, the growth inhibition in assay [1] is 76% (active); in assay [4], 89% (active). Also, the inhibition in assay [2] is 4%; in assay [3], -3%. Further, the outcome in assay [5], in assay [6], in assay [7] and in assay [8] was inactive.

With `N#Cc1ccc(C2CCN(CC[C@H](N)Cc3ccc(Cl)s3)CC2)cc1`, the growth inhibition in assay [1] is 30%; in assay [4], 92% (active). Besides, the values for the inhibition in assay [2] and in assay [3] were 31% and 6%, respectively. Further, the result in assay [5], in assay [6], in assay [7] and in assay [8] was inactive.

For the compound `CC(C)C1=C[C@H]2C[C@]3(C4OCCO4)[C@@H]4CC[C@@H](C)[C@H]4C[C@@]2(C(=O)OCC2COCO2)[C@]13C(=O)OC(c1ccccc1)c1ccccc1` (stereo not given in full), the growth inhibition is 96% (active) in assay [1] and 92% (active) in assay [4]. In addition, the inhibition in assay [2] is 2%; in assay [3], 4%. Besides, the result in assay [5], in assay [6], in assay [7] and in assay [8] was inactive.

With `Cc1cc(NC(=O)CCCN2CCN(c3cccc(Cl)c3Cl)CC2)ccc1N1CCN(C(C)C)CC1`, the growth inhibition was 53% (active) in assay [1] and 102% (active) in assay [4]. Further, the inhibition is 86% (active) in assay [2] and -1% in assay [3]. For the same compound, the result in assay [5], in assay [6], in assay [7] and in assay [8] was inactive.

Turning to `N#Cc1ccc(-c2ccc(C(=O)NCCCCN3CCC(c4ccncc4)CC3)cc2)cc1`, the growth inhibition was 16% in assay [1] and 94% (active) in assay [4]. The inhibition in assay [2] is 34%; in assay [3] it was -3%. The outcome in assay [5], in assay [6], in assay [7] and in assay [8] was inactive.

Turning to `CCCCCCCC1CC(CC(=O)Nc2ccnc3ccc(OC)cc23)CN1` (stereo not given), the growth inhibition was 58% (active) in assay [1] and 90% (active) in assay [4]. Also, the inhibition in assay [2] is 22%; in assay [3], -2%. Further, the outcome in assay [5], in assay [6], in assay [7] and in assay [8] was inactive.

For `COc1nc2c(CCN3CC[C@H](NCc4cc(C#N)c5c(c4)OCCO5)[C@H](O)C3)ccnc2cc1F`, the growth inhibition in assay [1] was 41%; in assay [4], 95% (active). Further, the figures for the inhibition in assay [2] and in assay [3] were 18% and -3%, respectively. For the same compound, the outcome in assay [5], in assay [6], in assay [7] and in assay [8] was inactive.

For `CN(C(=O)/C=C/c1ccccc1F)C1CCN(CCCCCNC(=O)/C=C/c2ccc(Cl)c(Cl)c2)CC1`, the growth inhibition was 59% (active) in assay [1] and 89% (active) in assay [4]. The inhibition is 73% (active) in assay [2] and -1% in assay [3]. The outcome in assay [5], in assay [6], in assay [7] and in assay [8] was inactive.

On to `CCc1cc(NC(=O)Nc2ccnc3ccccc23)ccc1OC`, for which the figures for the growth inhibition in assay [1] and in assay [4] were 24% and 85% (active), respectively. Also, the inhibition in assay [2] was -6%; in assay [3] it was 2%. Besides, the outcome in assay [5], in assay [6], in assay [7] and in assay [8] was inactive.

As to `COCCn1c(-c2cccc(Cl)c2)nn(-c2ccc([N+](=O)[O-])cc2C#N)c1=S`, the growth inhibition in assay [1] and in assay [4] was 100% (active) each time. The inhibition in assay [2] was 7%; in assay [3], 0%. Also, the outcome in assay [5], in assay [6], in assay [7] and in assay [8] was inactive.

Regarding `O=C(Nc1cc(C(F)(F)F)cc(C(F)(F)F)c1)NC(CCCN1CCC2(CC1)OCc1ccccc12)c1ccc(Cl)c(Cl)c1` (stereo not given), the growth inhibition in assay [1] is 87% (active); in assay [4] it was 94% (active). In addition, the results for the inhibition in assay [2] and in assay [3] were 26% and 2%, respectively. Also, the outcome in assay [5], in assay [6], in assay [7] and in assay [8] was inactive.

For `Cc1noc(C)c1-c1ccc2c(Nc3ccc(C#N)cc3)c(C(N)=O)cnc2c1`, the growth inhibition in assay [1] is 73% (active); in assay [4] it was 97% (active). The inhibition was 6% in assay [2] and 7% in assay [3]. For the same compound, the result in assay [5], in assay [6], in assay [7] and in assay [8] was inactive.

As for `CNC(=O)C1Cc2c([nH]c3cc(Br)ccc23)C2(CCN(CCc3ccccc3)CC2)N1` (stereo not given), the growth inhibition in assay [1] was 31%; in assay [4], 101% (active). In addition, the inhibition in assay [2] is 10%; in assay [3] it was -8%. Also, the result in assay [5], in assay [6], in assay [7] and in assay [8] was inactive.

`Cc1cc(F)ccc1Nc1nc(N(C)c2ccccc2)c2cccc(OCCO)c2n1`: the growth inhibition in assay [1] is 94% (active); in assay [4] it was 95% (active). In addition, the inhibition in assay [2] was 34%; in assay [3] it was 0%. Moreover, the result in assay [5], in assay [6], in assay [7] and in assay [8] was inactive.

Take `CCCCN(CCCC)C(=O)CC(O)c1cc2c(Cl)cc(Cl)cc2c2cc(C(F)(F)F)ccc12` (stereo not given): the values for the growth inhibition in assay [1] and in assay [4] were 68% (active) and 92% (active), respectively. The results for the inhibition in assay [2] and in assay [3] were -12% and -2%, respectively. Moreover, the outcome in assay [5], in assay [6], in assay [7] and in assay [8] was inactive.

For the compound `COc1ccc2nccc(NCC3(O)CCC(NCc4cc5c(cn4)OCCO5)CC3)c2n1` (stereo not given), the growth inhibition is 23% in assay [1] and 99% (active) in assay [4]. The inhibition was 15% in assay [2] and -3% in assay [3]. The outcome in assay [5], in assay [6], in assay [7] and in assay [8] was inactive.

As for `CCCCCCCCS(=O)(=O)NCCCC1CCN(CCCCCNC(=O)C=Cc2ccc(Cl)c(Cl)c2)CC1`, the values for the growth inhibition in assay [1] and in assay [4] were 26% and 91% (active), respectively. The results for the inhibition in assay [2] and in assay [3] were 100% (active) and 6%, respectively. Further, the result in assay [5], in assay [6], in assay [7] and in assay [8] was inactive.

Take `Oc1ccc(CN2Cc3ccccc3OC3(CCN(Cc4c[nH]c5cnccc45)CC3)C2)cc1`: the growth inhibition in assay [1] is 3%; in assay [4] it was 101% (active). In addition, the inhibition in assay [2] is 17%; in assay [3], -6%. Further, the outcome in assay [5], in assay [6], in assay [7] and in assay [8] was inactive.

For `c1ccc(CNCc2cccc(-c3csc(-c4nc5ccccc5[nH]4)c3)c2)cc1`, the growth inhibition in assay [1] was 54% (active); in assay [4], 102% (active). Further, the inhibition is 24% in assay [2] and -3% in assay [3]. Besides, the result in assay [5], in assay [6], in assay [7] and in assay [8] was inactive.
